According to PubChem BioAssay (NCI):
About 83,000 compounds went through this panel and 20% of them were active in at least one assay; those are over-represented in the sample as a whole.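 Activity criterion: percent growth below 10, measured after cells in 96-well plates were exposed to a single compound concentration for 48 hours.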 Values without a mark were called inactive. The source made the active and inactive calls.

Columns and labels:
Assay in all cases: NCI-60 one-dose screen, 48 h (100 = growth as untreated, 0 = no growth, -100 = all killed)
Conditions in all cases: 10 µM unless noted
[1] = test system: NCI-H23 lung
[2] = test system: NCI-H226 lung
[3] = test system: NCI-H322M lung
[4] = test system: HOP-62 NSCLC
[5] = test system: NCI-H460 lung
[6] = test system: HOP-92 NSCLC
[7] = test system: NCI-H522 lung
[8] = test system: A549/ATCC NSCLC
[9] = test system: 786-0 renal
[10] = test system: COLO 205 colon

Row | Compound | growth [1] | growth [2] | growth [3] | growth [4] | growth [5] | growth [6] | growth [7] | growth [8] | growth [9] | growth [10]
1 | CC(=O)OC1CCC2(C)C(CCC3C4CC=C(C(C)=O)C4(C)OC(=O)CC32)C1 (stereo not given) | 34.7% | 45% | 95.7% | 61% | 78.1% | -21.2% (active) | -81.1% (active) | 59.1% | 64% | 2.72% (active)
2 | COc1ccccc1N1CCN(C(=O)c2ccc3nc(NC(=O)c4ccc(NCCc5ccccc5)c([N+](=O)[O-])c4)sc3c2)CC1 | 81.9% | 87.4% | 91.5% | 82.9% | 86.5% | 81.9% | 80.4% | 91.3% | 110% | 100%
3 | Cn1c(COC(=O)NCCn2ccnc2)nc2c(N3CCOCC3)nc(-c3ccccc3)nc21 | -74.8% (active) | -53.8% (active) | 33.4% | -40.4% (active) | -72.1% (active) | -75.2% (active) | -54.7% (active) | -36.2% (active) | -89.7% (active) | -57.3% (active)
4 | COc1ccccc1/C=N/NC1=NC2C(N1)N(C)C(=O)N2C (stereo not given) | 100% | 90.4% | 95.5% | 92% | 102% | 93.5% | 103% | 102% | 102% | 101%
5 | CCOC(=O)N1CCc2c(sc3nc4nc[nH]n4c(=O)c23)C1 | 95% | 82.4% | 109% | 86.6% | 109% | 93.8% | 85.2% | 100% | 99.6% | 102%
6 | O=C1Nc2c(ccc(Cl)c2Cl)/C1=C/c1ccc([N+](=O)[O-])cc1 | 91.3% | 159% | 84.9% | 90.6% | 107% | 95.5% | 88.7% | 29.2% | 59.7% | 114%
7 | COc1cc(NCCCN(CC(C)C)C2CCCC2)c2ncccc2c1 | 62.5% | 58.3% | 101% | 82.9% | 54.8% | 59.5% | 60% | 79% | 58.2% | 65.1%
8 | [O-][n+]1ccccc1CCN(O)CCc1cccc[n+]1[O-] | 97.1% | 85.7% | 96.5% | 94.1% | 115% | 86.8% | 81.5% | 101% | 101% | 104%
9 | CC(=O)c1c(C)[nH]c(-c2nc3ccc(N4CCN(C)CC4)cc3[nH]2)c1-c1ccccc1 | 53% | 55.2% | 41.6% | 33.3% | 52.3% | 29.8% | 25.4% | 38.1% | 85.9% | 16.1%
10 | O=c1[nH]nc(-c2ccc(Cl)cc2)cc1Cc1cccc([N+](=O)[O-])c1 | 104% | 91.9% | 119% | 96.3% | 99.9% | 44.2% | 90.6% | 81.9% | 103% | 101%
11 | CCCCCCCC(=O)Nc1nc2[nH]c(CN3CCN(Cc4cccc(I)c4)CC3)c(CN3CCN(Cc4cccc(I)c4)CC3)c2c(=O)[nH]1 | -24.5% (active) | 66.4% | -60% (active) | -88.6% (active) | -75% (active) | -67.3% (active) | -58.8% (active) | -81.6% (active) | -98% (active) | -81.2% (active)
12 | CCCCCCC/C=C/[C@H]1O[C@]2(O)C(=O)C=C3C[C@@H](O[C@@H]4O[C@H](CO)[C@@H](O)C(O)[C@@H]4O)C[C@@H]3[C@H]2C=C1C (stereo not given in full) | 43.6% | -20.8% (active) | 54.3% | 1.36% (active) | 38.3% | 11.8% | -57.6% (active) | 59.8% | -52.4% (active) | 11.8%
13 | COc1ccc(/C=C\c2nc3ccccc3s2)cc1OP(=O)(O)O | 43.4% | 66.3% | 59.8% | 49.3% | 20.7% | 90.2% | 12.5% | 42.3% | 64.7% | 112%
14 | COc1ccncc1C#Cc1cncc(C(=O)Nc2ccc(CN3CCN(C)CC3)c(C(F)(F)F)c2)c1 | 28% | 3.6% (active) | 37.3% | 38.9% | 8.17% (active) | -2.19% (active) | 30.9% | 36.9% | 46.9% | 4.09% (active)
15 | COc1ccc(Cl)cc1NC(=O)c1c(NC(=O)C(F)(F)C(F)(F)F)sc2c1CCCCC2 | -5.14% (active) | -5.37% (active) | 12% | -14.6% (active) | 3.45% (active) | -32.7% (active) | -0.0876% (active) | 7.89% (active) | -13.8% (active) | -32.9% (active)
16 | O=S(=O)(NCCNc1nccc(-c2c(-c3ccc(F)c(O)c3)nc3sccn23)n1)c1ccccc1 | 72.2% | 99.8% | 96.1% | 98.9% | 75.3% | 63.9% | 59.3% | 81.8% | 113% | 33.9%
17 | C[C@@H]1CN(Cc2ccc(/C=C/c3n[nH]c4ccc5nc(-c6cn[nH]c6C(F)(F)F)c6c(c5c34)CCCC6)cc2)C[C@H](C)O1 | 31.9% | 45.3% | 45.1% | 36.7% | -4.09% (active) | 41.4% | 21% | 25.3% | 26.6% | 1.61% (active)
18 | CC(=O)N1N=C(c2cccc(Nc3ccncc3)c2)CC1c1ccc2c(c1)OCO2 (stereo not given) | 87.4% | 94.6% | 105% | 89.4% | 101% | 72.1% | 96.5% | 93.9% | -93.4% (active) | 84.3%
19 | COc1cccc(CNCCN2C(=O)c3ccc4c5c(ccc(c35)C2=O)C(=O)N(CCNCc2cccc(OC)c2)C4=O)c1 | 87.2% | 95.8% | 89.9% | 105% | 46.8% | 99.9% | 86.9% | 46.2% | 81% | 53.7%
20 | Cn1c(COC(=O)NCCc2ccccn2)nc2c(N3CCOCC3)nc(Cl)nc21 | 16.9% | 25.2% | 78.9% | 42.3% | 38.3% | -29.5% (active) | -24% (active) | 44.2% | -74.7% (active) | -41.1% (active)
21 | Nc1nnc2cc(Cl)ccc2n1 | 110% | 92% | 94.5% | 115% | 115% | 65.6% | 94.7% | 108% | 129% | 103%
22 | COc1ccc(NC(=O)c2sc3nc(C)c(C(=O)c4ccc(OC)cc4)cc3c2N)cc1 | 73.9% | 87.9% | 40.3% | 43% | 9.29% (active) | 67.3% | 40.7% | 24.6% | 59.9% | 42.9%
23 | Cc1cccc(Oc2ccc(Nc3ncnc4ccc(NC(=O)CNCCO)cc34)cc2Cl)c1 | 85.1% | 96.7% | 18.9% | 78.2% | 39.2% | 30.4% | 31.6% | 52.8% | 55.7% | 56.2%
24 | Cc1c2c(cc[n+]1Cc1ccc(F)cc1)c1ccc(OCc3cccc(F)c3)cc1n2Cc1cccc(F)c1 | -58.1% (active) | -66.9% (active) | -72.1% (active) | -91.2% (active) | -78% (active) | -73.9% (active) | -80.1% (active) | 25.1% | -85.8% (active) | -91.1% (active)
25 | O=S(=O)(NCCCNc1nccc(-c2c(-c3ccccc3)nc3occn23)n1)c1ccc(Cl)cc1 | 94.2% | 75.3% | 99.9% | 95.1% | 85% | 93.8% | 77.9% | 65.8% | 82.5% | 69.1%
26 | C=C1C(=O)O[C@H]2[C@H]1CC/C(COC(=O)NCCc1c[nH]c3ccc(Cl)cc13)=C\CC[C@@]1(C)O[C@@H]21 | 13.8% | 30.7% | 81.6% | 64.6% | 17.5% | -71% (active) | -80.1% (active) | 56.5% | -78.7% (active) | -70.9% (active)
